# Hits are enriched below; roughly 10% of the tested compounds scored in any of these assays.
# JMJD2A Tudor – JMJD2A Tudor domain (human) inhibition; 4.4% of 390,000 active; AlphaScreen JMJD2A-Tudor / H3K4me3 peptide binding; Potency, µM (titrated, usually from 114 µM), for the others: at the top dose activity change, negative = inhibition, hits mostly inhibitors; O75164; AID 504339; further: potency means the concentration at half of the fitted maximal effect; on the % scale 0 is the no-effect control and ±100 the full control effect; nearly all actives have a fitted effect of over 50% in size
# CtBP-E1A inh – blocks the CtBP interaction with E1A; AlphaScreen GST-E1A/His-CtBP binding, 1536-well; stronger effect = lower value; activity change, % (no concentration beside the values); 0.49% of 340,000 active; AID 651724; in the data active means activity change below about -65%; inconclusive means mostly about -30% to -63%; further: on the % scale 0 is the no-effect control and ±100 the full control effect
#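 In 5 uL wells, 23 nL compound meets equimolar GST-E1A and His-CtBP (5X stock 125 nM each) for 2 h, 37 °C. Beads (5X, 50 ug/mL) then 1 h, 37 °C, dark.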
# BAZ2B block – inhibitors of human BAZ2B bromodomain; Potency, µM (series often up to 114 µM), inactives show top-dose activity change, negative = inhibition, hits mostly inhibitors; AlphaScreen BAZ2B-H3K14Ac peptide displacement; 4.4% of 360,000 active; Q9UIF8; AID 504333; further: potency means the concentration at half of the fitted maximal effect; on the % scale 0 is the no-effect control and ±100 the full control effect; nearly all actives have a fitted effect of over 60% in size
#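 Multi-concentration screen (max 110 uM) measuring displacement of acetylated histone H3 peptide from BAZ2B by AlphaScreen, using 50 nM protein, 50 nM peptide and 10 ug/mL streptavidin donor plus Ni-chelate acceptor beads.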
# Six1-Eya2 blk – inhibitors of human Six1/Eya2 interaction | Q15475+O00167 | AlphaScreen GST-Six1/His-Eya2 binding, biochemical; stronger effect = lower value | activity change, % (test concentration not listed) | 0.56% of 360,000 active | AID 651725; in the data active means activity change below about -65%; inconclusive means mostly about -30% to -63%; further: on the % scale 0 is the no-effect control and ±100 the full control effect
#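 Six1/Eya2 binding was read as AlphaScreen signal after compounds were pinned into GST-Six1 plus His-tagged Eya2 (5X stock 250/500 nM) in pH 8.0 Tris/NaCl/TCEP buffer, beads added, then incubated 1 h, 37 C, dark.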
# G9a block – blocks human histone lysine methyltransferase G9a; Q96KQ7; G9a H3K9 monomethylation, AlphaScreen, 2 h; Potency, µM (titrated, usually from 102 µM), inactives show at the highest dose activity, negative = inhibition, usual class: inhibitors; 8.8% of 350,000 active; AID 504332; further: potency means the concentration at half of the fitted maximal effect; on the % scale 0 is the no-effect control and ±100 the full control effect; nearly all actives have a fitted effect of over 75% in size
# Target sequence (Q96KQ7 913-1193 limits assumed): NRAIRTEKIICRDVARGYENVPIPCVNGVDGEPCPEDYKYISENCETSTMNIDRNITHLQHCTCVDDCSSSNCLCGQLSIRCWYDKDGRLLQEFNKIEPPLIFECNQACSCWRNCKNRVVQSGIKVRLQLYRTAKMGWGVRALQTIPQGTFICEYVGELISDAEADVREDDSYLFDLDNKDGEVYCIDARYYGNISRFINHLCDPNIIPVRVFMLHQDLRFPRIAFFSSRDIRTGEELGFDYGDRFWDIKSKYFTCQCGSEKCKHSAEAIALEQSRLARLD
#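 Compounds were preincubated with 20 nM G9a for 15 min, after which biotinylated H3K9 peptide (500 nM) and SAM (20 uM) started a 2 h room-temperature reaction. Monomethylated product was quantified by antibody-based AlphaScreen chemiluminescence.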
# HP1b binding inh – inhibitors of HP1-beta chromodomain binding to methylated histone tails | P83916 | AlphaScreen HP1-beta / biotin-H3K9me3 peptide binding | AID 540317 | Potency, µM (top dose mostly 114 µM), inactives show at the highest dose activity change, negative = inhibition, hits mostly inhibitors | 0.56% of 390,000 active; further: potency means the concentration at half of the fitted maximal effect; nearly all actives have a fitted effect of over 70% in size
# Target sequence (P83916 whole entry, looked up): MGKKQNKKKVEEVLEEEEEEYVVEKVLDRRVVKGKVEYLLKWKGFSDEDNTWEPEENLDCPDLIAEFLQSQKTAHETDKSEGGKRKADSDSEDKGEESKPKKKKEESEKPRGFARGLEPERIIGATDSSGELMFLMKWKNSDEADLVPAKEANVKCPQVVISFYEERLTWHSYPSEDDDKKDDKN
#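 Compound inhibition of the preformed complex between 50 nM HP1-beta and 50 nM biotinylated H3K9me3 peptide was read by AlphaScreen. Buffer was PBS pH 7.4 with 0.01% Tween-20. Incubations ran 30 min at room temperature, with 10 ug/mL donor/acceptor beads.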
# * marks the source's active call; other numbers are inactive results; ? = inconclusive; . = not tested or not shown; [ ] = remark or other dose. Unless noted, the call rests on the fitted dose curve; in most records, active means well fitted inhibition curve with a large enough effect; inconclusive means small, poorly fitted or top-dose-only effect; inactive means no such curve, though single readings can be large or run the other way.
SMILES,JMJD2A Tudor,CtBP-E1A inh,BAZ2B block,Six1-Eya2 blk,G9a block,HP1b binding inh
COc1ccc(N2CCN(CCC(=O)c3ccc4ccccc4c3)CC2)cc1,?,-5.7,?,-8.4,10µM*,-9.7%
CCCn1c(=O)[nH]c(=O)c2c1nc(-c1ccc(OC(F)(F)C(F)C(F)(F)F)cc1)n2CCOC (centres undefined),-4.5%,-0.4,9.1%,-10.7,25.1µM*,52.9%
O=C(Cc1cccs1)N1CCN(c2ccc([N+](=O)[O-])cc2)CC1,-27.8%,0.0,56.2µM*,-1.8,?,5.0%
Cc1c(C#N)c(O)[nH]c(=O)c1N=Nc1ccc(Br)cc1C(=O)O,?,-88.6*,?,-70.9*,44.7µM*,-4.9%[57 µM]
Cn1c(SCC(=O)N2CCN(c3ccccc3)CC2)nnc1-c1ccco1,-15.0%,3.3,-26.2%,4.3,28.3%,34.4%
C[N+]1(CC2COC3(CCCCC3)O2)CCCC1 (centres undefined),?,2.1,0.6%,10.5,14.1µM*,-2.6%
CN(Cc1ccccc1)C1=CC(=[N+]2CCCC2)CC(C)(C)C1,8.91µM*,-15.6,3.0%,14.6,?,?
CCc1ccc2oc(C(=O)Nc3c(C)n(C)n(-c4ccccc4)c3=O)cc(=O)c2c1,-11.1%,.,0.1%,.,?,29.6%
O=C1C2CC=C(Cl)CC2C(=O)N1c1ncn[nH]1 (centres undefined),89.1µM*,-9.3,56.2µM*,-10.2,?,39.1%
Cc1csc(NC(=O)c2cccnc2Cl)n1,-12.8%,1.0,.,9.2,.,-0.2%
COc1ccc(N2CCN(c3nc4ccccc4n4c(C)nnc34)CC2)cc1,-5.6%,.,-1.7%,.,-7.9%[59 µM],20.6%
O=C(NNc1ccc(-c2csnn2)cc1)c1ccccc1C(F)(F)F,-8.7%,-22.2,0.0%,7.7,28.2µM*,24.8%
COc1ccc(OC)c(S(=O)(=O)Nc2cc3c(cc2N2CCCC2)n(C)c(=O)c(=O)n3C)c1,31.6µM*,?,50.1µM*,-19.6,10µM*,7.0%
CC1C(=O)N(S(=O)(=O)c2ccc([N+](=O)[O-])cc2)[C@H]1c1ccc2ccccc2c1 (some centres undefined),-20.0%,.,.,.,.,-0.1%
O=C(COc1ccc(-c2nnco2)cc1)NCc1ccccc1Cl,-22.0%,-5.2,-3.6%,1.5,-6.7%,21.0%
Fc1ccccc1C1c2[nH]c3ccccc3c2CCN1Cc1ccoc1 (centres undefined),?,-3.2,?,-11.1,?,-22.3%
CCCn1c(=O)c2sccc2n2c(CCCC(=O)Nc3ccc(C)c(F)c3)nnc12,-16.1%,.,-8.0%,.,-6.7%[59 µM],34.2%
CCOC(=O)C(=CNc1ncccc1C)C(=O)OCC,-3.3%,1.5,2.2%,3.4,27.1%[59 µM],11.2%
Cc1cccc(NC(=O)c2ccccn2)c1C,7.94µM*,2.1,-3.5%,0.7,?,8.3%
CCc1sc(/C=C(/C#N)C(N)=S)cc1[N+](=O)[O-],?,-2.1,?,-6.8,12.6µM*,?
O=C(CSc1ccc2nnc(-c3ccc(Cl)cc3)n2n1)N1CCCC1,-23.4%,3.8,9.9%,9.5,35.5µM*,36.8%
COc1ccc(-c2nc3ccccc3s2)cc1NC(=O)c1ccccc1OC,-11.3%,.,-11.4%,.,1.0%[59 µM],39.5%
Cc1ccccc1N1CCN(CC(=O)Nc2nc(C)c(C(=O)N(C)C)s2)CC1,?,4.8,-17.9%,1.7,11.4%[59 µM],33.5%
NS(=O)(=O)c1ccc(NNC(=O)c2cccs2)cc1,7.1%,-6.3,-2.9%,2.5,10µM*,47.1%
Cc1cc(/C=C2\SC(=S)NC2=O)c(C)n1C,44.7µM*,6.6,44.7µM*,?,39.8µM*,-36.0%
SMILES,JMJD2A Tudor,CtBP-E1A inh,BAZ2B block,Six1-Eya2 blk,G9a block,HP1b binding inh
CCOC(=O)c1ccc(NC(=O)Cc2ccc(-n3c(CC)nc4cccnc43)cc2)cc1,-9.7%,.,-17.3%,.,-7.9%[59 µM],21.1%
O=C(COc1ncnc2ccccc12)N1CCN(c2ccccc2)CC1,-17.6%,9.7,-17.3%,6.7,50.1µM*,7.1%
CCCCOc1ccc(C(=O)N(Cc2ccc(N(C)C)cc2)Cc2ccco2)cc1,20µM*,.,10µM*,.,11.2µM*,?
COc1ccc(C(=O)CN2CCN(c3cc(C)nc4ccccc34)CC2)cc1,-17.4%,2.2,-11.8%,0.4,12.6µM*,36.6%
Oc1ccc(CN2CCN(Cc3ccccc3)CC2)c2cccnc12,39.8µM*,-97.5*,-0.8%,-92.9*,2.9%[59 µM],?
Cc1cc(C(=O)COC(=O)/C=C/c2cccc(Br)c2)c(C)n1C,-26.7%,-65.9*,?,?,44.7µM*,?
O=C(c1ccc(NS(=O)(=O)c2ccc(Cl)cc2)cc1)N1CCOCC1,-6.7%,3.8,0.6%,-8.0,11.8%,29.0%
Cc1ccc2c(c1)c1c(c(=O)n(Cc3ccccc3)c(=O)n1Cc1ccccc1F)n2C,9.7%,.,-3.9%,.,?,46.7%
COc1ccc(OC)c2sc(Cl)nc12,3.5%,3.3,8.5%,-1.9,28.2µM*,-3.6%
Cc1noc(C)c1C(=O)N1CCC2(CCN(Cc3ccncc3)CC2)CC1,.,.,.,.,-2.5%[12.7 µM],.
Cc1ccc(-c2csc3ncn(-n4c(C)ccc4C)c(=O)c23)o1,?,-6.8,?,-16.3,10µM*,-6.1%
Cc1ccc2cc3cc(C(=O)N4CCN(c5ccccc5)CC4)oc3nc2c1,-8.1%,.,4.7%,.,-1.5%[59 µM],10.5%[57 µM]
CCOc1ccc(Nc2nc(N3CCCC3)nc(N3CCN(c4ccc(OC)cc4)CC3)n2)cc1,-13.0%,-4.8,-35.1%,-2.7,?,-2.4%
Cc1cc(/C([O-])=C(/C(=S)Nc2ccc(F)cc2)[n+]2ccccc2)c(C)n1-c1ccc(F)cc1,50.1µM*,-13.6,44.7µM*,-13.3,?,.
Cc1ccc(-c2nc3nc(C)cc(N4CCN(c5cccc(C)c5)C(C)C4)n3n2)cc1 (centres undefined),?,.,?,.,-31.4%[59 µM],-13.8%
COc1ccc(/C=N/Nc2ccc(C(=O)O)cc2)cc1OC,-16.8%,-1.3,-11.2%,-2.0,-35.7%,38.4%
CCOc1ccc(Cl)cc1-c1cc(C(=O)NCc2ccccc2OC)[nH]n1,.,-14.9,.,1.8,.,.
CCn1c(SCC(=O)c2cc(C)n(CC3CCCO3)c2C)nc2ccccc21 (centres undefined),?,-10.1,?,-6.8,17.8µM*,-19.9%
Cc1ccc(-n2ncc(C(=O)NCC3CCN(C4CCCC4)C3)c2C2CCN(C(=O)OC(C)(C)C)CC2)cc1 (centres undefined),-30.4%,-13.8,?,2.8,70.8µM*,46.7%
COc1ccc(-c2cc(C(=O)Oc3ccc(Cl)cc3)c3ccccc3n2)cc1,56.9%,.,53.2%,.,80.2%[59 µM],87.3%
Cn1c(N)c(C#N)c2c(c1=S)CSC(C)(C)C2,79.4µM*,-1.2,-10.4%,-3.4,25.1µM*,5.0%
CCOC(=O)c1ccc(NS(=O)(=O)c2cc3c(cc2C)n(C)c(=O)c(=O)n3C)cc1,-5.9%,.,0.2%,.,-4.2%[59 µM],31.6%
CCC(=O)Nc1cc2c3c(c1)CCC(=O)N3CCC2,4.6%,.,-7.9%,-1.3,2.7%,34.5%
Cc1cccn2c(Nc3ccccc3)c(-c3cccs3)nc12,?,.,-25.2%,.,-35.9%[59 µM],64.2%
O=c1cc(CN2CCN(c3ccccc3F)CC2)c2cc(O)c(-c3ccccc3)cc2o1,89.1µM*,-2.0,1.3%,2.1,-11.8%,-12.3%
